# Results taken from PubChem BioAssay (EPA / NIEHS).
# Inconclusive results are not listed. The source made the active and inactive calls. Rule for the calls: active = hit-call score of the fitted dose curve at least 0.9, where 1 is the maximum; inconclusive = response in the unintended direction; inactive = score below 0.9.
# Experiments:
# [1] = ACEA_ER_AUC_viability: ACEA Biosciences xCELLigence Real-Time Cell Analysis on Estrogen Receptor Agonism for Viability (AID 2283782);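 note: hit means loss of impedance signal meaning reduced cell growth or viability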
# Method in brief: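 Read-out: real-time electrical impedance (RT-CES) area under curve, loss of signal taken as reduced viability, normalized to DMSO baseline. T-47D cells, charcoal-stripped serum medium, compounds up to 100 uM final, continuous exposure, 80 h.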
# [2] = STM_H9_NormalizedViability: Cytotoxicity Assessment at 120 hours in the Stemina devTOX quickPredict H9 human embryonic stem cell (hESC)-based Assay (AID 2283784)
# Method in brief: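 Viability endpoint: background-corrected CellTiter-Fluor RFU expressed relative to the 0.1% DMSO mean on each plate. Undifferentiated H9 cells were treated with daily re-dosing and media change, and loss of signal was fitted.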
# [3] = target: AR (gene 367) (UniProt P10275); test: ACEA_AR_agonist_80hr: ACEA Biosciences xCELLigence Real-Time Cell Analysis on Androgen Receptor Agonism for Proliferation (AID 2283783);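 note: hits increase impedance growth signal above DMSO baseline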
# Procedure: ACEA_AR_agonist is a cell-based, single-readout assay that uses 22Rv1, a human prostate cancer cell line, with measurements taken at 80 hours after chemical dosing in a 384-well plate, although TO5 and TO6 (mc0.srcf) used a 96-well plate. Differences in plate size can be ignored given data normalization.ACEA_AR_agonist_80hr is one of two assay component(s) measured or calculated from the ACEA_AR assay. It is designed to make measurements of real-time cell-growth kinetics, a form of growth reporter, as detected with electrical impedance signals by Real-Time Cell Electrode Sensor (RT-CES) technology.Data from the assay component ACEA_AR_agonist_80hr was analyzed in the positive analysis fitting direction relative to DMSO as the negative control and baseline of activity. Using a type of growth reporter, measures of the cells for gain-of-signal activity can be used to understand the signaling at the pathway-level as they relate to the geneAR Furthermore, this assay endpoint can be referred to as a primary readout, because this assay has produced multiple assay endpoints where this one serves a signaling function. To generalize the intended target to other relatable targets, this assay endpoint is annotated to the nuclear receptor intended target family, where the subfamily is steroidal.
# The xCELLigence system Multi-E-Plate stations were used to measure the time-dependent response to chemicals. Each compound was tested in an eight-point, 1:4 serial dilution series starting at a maximum final concentration of 100 uM. A maximum starting concentration of 0.5% DMSO was present in the 100 uM chemical samples and was diluted along with the test article dilution series. The screen was performed in biological duplicate using two separate, 96-well, E-Plates 96 for each dilution series (n = 2). Positive controls (MG132 and testosterone) and a negative control (assay media) were tested in quadruplicate on each testing plate. […] Reference compounds were tested with 8 concentrations with 1:5 serial dilutions. All screening was carried out by ACEA Biosciences, Inc. (San Diego, CA). 22Rv1 cells purchased from ATCC were maintained in media supplemented with 10% fetal bovine serum (FBS). Before screening, 22Rv1 cells were preconditioned in assay medium. Cells were then detached and seeded in E-Plates 96 in assay medium. After overnight monitoring of growth once every hour, compounds were added to […] cells and remained in the medium until the end of the experiment. Cellular responses were then recorded once every 5 min for the first 5 h, and once every hour for an additional 100 h.
# [4] = target: AR (gene 367) (UniProt P10275); test: ACEA_AR_antagonist_80hr: ACEA Biosciences xCELLigence Real-Time Cell Analysis on Androgen Receptor Antagonism for Proliferation (AID 2283787);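 note: hits lower the impedance growth signal relative to DMSO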
# Method in brief: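 Measures real-time proliferation of 22Rv1 prostate cancer cells by electrode impedance at 80 hours after dosing. Test articles ran at eight concentrations (1:4 steps, top 100 uM final) in biological duplicate.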
# [5] = ATG_M_06_XSP1: Attagene TRANS-FACTORIAL Multi-Species (XSP1) HepG2 Assay for M06 Transcription Factor (Internal Marker) (AID 2283790)
# Method in brief: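 This background-control readout tracks M06 reporter mRNA, measured by RT-PCR and capillary electrophoresis. HepG2 cells transiently carrying the GAL4-UAS reporter panel were dosed for 24 h with 3 nM 6-alpha-fluorotestosterone added for partial AR stimulation; increases were scored relative to DMSO.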
# [6] = ATG_M_61_XSP1: Attagene TRANS-FACTORIAL Multi-Species (XSP1) HepG2 Assay for M61 Transcription Factor (Internal Marker) (AID 2283797)
# Method in brief: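 Background-control readout: reporter transcripts measured by RT-PCR and capillary electrophoresis 24 h after dosing transiently transfected HepG2 multi-reporter cells, with 3 nM 6-alpha-fluorotestosterone present. Fitted in the positive direction relative to DMSO.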
# [7] = system: turtle Androgen Receptor (AR), gene 101947425; test: ATG_trAR_XSP1: Attagene TRANS-FACTORIAL Multi-Species (XSP1) HepG2 Assay for turtle Androgen Receptor (AR) (AID 2283786)
# Method in brief: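 Partial androgen stimulation is provided by 3 nM 6-alpha-fluorotestosterone in a multi-species trans-factorial panel expressing a turtle AR–GAL4 fusion in HepG2. After 24 h, reporter mRNA is measured by RT-PCR and capillary electrophoresis and fitted upward against DMSO.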
# [8] = target: Estrogen receptor beta (Homo sapiens) (UniProt Q92731); test: ATG_hERb_XSP1: Attagene TRANS-FACTORIAL Multi-Species (XSP1) HepG2 Assay for human Estrogen Receptor (ESR2) (AID 2283788)
# Method in brief: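 Transient MRTU transfection of HepG2; ERβ–GAL4 TRANS format; 24 h dosing; 3 nM 6α-fluorotestosterone co-added; RNA → RT-PCR → 6-FAM primer extension → CE; activity vs DMSO.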
# [9] = target: GAL4 Transcription Factor (Internal Marker), GAL4 (gene 855828) (UniProt P04386); test: ATG_GAL4_XSP1: Attagene TRANS-FACTORIAL Multi-Species (XSP1) HepG2 Assay for GAL4 Transcription Factor (Internal Marker) (AID 2283789)
# Procedure: ATG_XSP1_multi-species_TRANS is a cell-based, multiplexed assay created by modifying the existing Attagene TRANS-FACTORIAL system to include a panel of nuclear receptors from some or all the following species: human (Homo sapiens), mouse (Mus musculus), frog (Xenopus laevis), zebrafish (Danio rerio), chicken (Gallus gallus), and turtle (Chrysemys picta). The ECOTOX-FACTORIAL format uses HepG2, a human liver cell line, with measurements taken at 24 hours after chemical dosing in a 24-well plate. Xsp1 included 3 nM 6-alpha-fluorotestosterone to partially stimulate the androgen receptor.ATG_GAL4_XSP1 is one of 29 assay components measured or calculated from the ATG_XSP1_multi-species_TRANS assay. It is designed to make measurements of mRNA induction, a form of inducible reporter, as detected with fluorescence intensity signals by Reverse transcription polymerase chain reaction (RT-PCR) and Capillary electrophoresis technology.This assay endpoint, ATG_GAL4_XSP1, was analyzed in the positive analysis fitting direction relative to DMSO as the negative control and baseline of activity. Using a type of inducible reporter, measures of mRNA for gain-of-signal activity can be used to understand the background control at the transcription factor-level as they relate to the gene. Furthermore, this assay endpoint can be referred to as a secondary readout, because this assay has produced multiple assay endpoints where this one serves a background control function. To generalize the intended target to other relatable targets, this assay endpoint is annotated to the background measurement intended target family, where the subfamily is baseline control.
# Human liver HepG2 cells are transiently transfected with multiple reporter transcription units (MRTUs) in 6-well plates using FuGene 6 reagent (Roche; 3 ml FuGene/1 mg DNA). The MRTU constructs are regulated by a cis-regulating element (promoter). […] A major difference between the CIS and TRANS system is that in CIS activities of endogenous TFs are measured, whereas the TRANS assay evaluates changes in activities of exogenous, chimeric NR-Gal4 proteins. […] At the end of 24 hour incubation, total RNA was isolated using TriZol reagent (Invitrogen). The isolated RNA is then reverse-transcribed using oligo(dT) primer and Mo-MLV reverse transcriptase (Invitrogen) with DNAse I (Ambion) treatment for 30 min. The one-tenth of the produced cDNA was amplified by PCR using Taq DNA polymerase (Invitrogen) and two reporter sequence-specific primers. The PCR products were fluorescently labeled by primer extension with 6-arboxyfluorescein (6-FAM) 5'-labeled reporter sequence-specific primer (2 min at 95 C, 20 s at 68 C and 10 min at 72 C) and these products were digested with 5U of HpaI (New England Biolabs) for 2h at 37 C. The fragments were purified using Qiaquick PCR columns (Qiagen), analyzed on an ABI 3130xL genetic analyzer (Applied Biosystems) with peak positions identified by using a set of X-rhodamine (ROX)-labeled MapMarker1000 molecular weight standards (BioVentures). The raw capillary electrophoresis data was processed using Attagraph software (Attagene).
# Chain of Estrogen receptor beta (Homo sapiens) (Q92731 whole entry, looked up, the tested form may be a part): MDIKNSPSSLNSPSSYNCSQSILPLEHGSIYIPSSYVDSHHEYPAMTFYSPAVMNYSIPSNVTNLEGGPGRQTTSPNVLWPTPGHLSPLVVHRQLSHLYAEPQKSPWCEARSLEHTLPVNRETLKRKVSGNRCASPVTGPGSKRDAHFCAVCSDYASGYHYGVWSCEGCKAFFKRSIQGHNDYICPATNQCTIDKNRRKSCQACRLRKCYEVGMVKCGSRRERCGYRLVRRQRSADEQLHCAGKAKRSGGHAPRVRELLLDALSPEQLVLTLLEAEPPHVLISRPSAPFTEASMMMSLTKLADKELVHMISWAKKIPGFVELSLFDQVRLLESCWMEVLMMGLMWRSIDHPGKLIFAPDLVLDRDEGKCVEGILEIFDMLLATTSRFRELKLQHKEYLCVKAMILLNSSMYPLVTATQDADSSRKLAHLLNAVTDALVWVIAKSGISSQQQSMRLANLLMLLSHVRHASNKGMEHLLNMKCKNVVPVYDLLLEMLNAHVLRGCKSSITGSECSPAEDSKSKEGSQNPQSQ
# Chain of AR (gene 367) (P10275 whole entry, looked up): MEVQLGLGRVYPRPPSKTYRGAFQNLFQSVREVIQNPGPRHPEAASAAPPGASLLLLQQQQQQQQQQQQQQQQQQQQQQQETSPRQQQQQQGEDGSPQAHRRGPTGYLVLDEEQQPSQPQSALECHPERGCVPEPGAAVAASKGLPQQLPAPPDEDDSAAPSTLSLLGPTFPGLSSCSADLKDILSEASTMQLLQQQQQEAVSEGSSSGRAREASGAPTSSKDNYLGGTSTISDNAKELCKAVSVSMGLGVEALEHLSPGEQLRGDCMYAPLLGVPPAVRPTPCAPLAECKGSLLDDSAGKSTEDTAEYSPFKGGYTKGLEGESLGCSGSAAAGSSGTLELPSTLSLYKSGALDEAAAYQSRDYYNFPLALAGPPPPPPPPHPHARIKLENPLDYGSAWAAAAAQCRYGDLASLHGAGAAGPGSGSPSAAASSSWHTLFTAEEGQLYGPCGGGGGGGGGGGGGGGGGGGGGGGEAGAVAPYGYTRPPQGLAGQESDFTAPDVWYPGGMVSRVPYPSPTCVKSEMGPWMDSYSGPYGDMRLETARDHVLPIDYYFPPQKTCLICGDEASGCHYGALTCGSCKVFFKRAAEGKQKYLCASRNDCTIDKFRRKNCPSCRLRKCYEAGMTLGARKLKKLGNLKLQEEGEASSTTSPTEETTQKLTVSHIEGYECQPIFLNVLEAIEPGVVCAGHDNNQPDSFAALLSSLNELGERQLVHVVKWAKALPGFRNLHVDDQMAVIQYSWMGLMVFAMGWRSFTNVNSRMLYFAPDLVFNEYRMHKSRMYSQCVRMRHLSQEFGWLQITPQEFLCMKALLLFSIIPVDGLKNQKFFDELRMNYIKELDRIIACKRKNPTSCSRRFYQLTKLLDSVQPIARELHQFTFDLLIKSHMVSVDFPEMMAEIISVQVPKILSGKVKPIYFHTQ
# Chain of GAL4 Transcription Factor (Internal Marker), GAL4 (gene 855828) (P04386 whole entry, looked up, the tested form may be a part): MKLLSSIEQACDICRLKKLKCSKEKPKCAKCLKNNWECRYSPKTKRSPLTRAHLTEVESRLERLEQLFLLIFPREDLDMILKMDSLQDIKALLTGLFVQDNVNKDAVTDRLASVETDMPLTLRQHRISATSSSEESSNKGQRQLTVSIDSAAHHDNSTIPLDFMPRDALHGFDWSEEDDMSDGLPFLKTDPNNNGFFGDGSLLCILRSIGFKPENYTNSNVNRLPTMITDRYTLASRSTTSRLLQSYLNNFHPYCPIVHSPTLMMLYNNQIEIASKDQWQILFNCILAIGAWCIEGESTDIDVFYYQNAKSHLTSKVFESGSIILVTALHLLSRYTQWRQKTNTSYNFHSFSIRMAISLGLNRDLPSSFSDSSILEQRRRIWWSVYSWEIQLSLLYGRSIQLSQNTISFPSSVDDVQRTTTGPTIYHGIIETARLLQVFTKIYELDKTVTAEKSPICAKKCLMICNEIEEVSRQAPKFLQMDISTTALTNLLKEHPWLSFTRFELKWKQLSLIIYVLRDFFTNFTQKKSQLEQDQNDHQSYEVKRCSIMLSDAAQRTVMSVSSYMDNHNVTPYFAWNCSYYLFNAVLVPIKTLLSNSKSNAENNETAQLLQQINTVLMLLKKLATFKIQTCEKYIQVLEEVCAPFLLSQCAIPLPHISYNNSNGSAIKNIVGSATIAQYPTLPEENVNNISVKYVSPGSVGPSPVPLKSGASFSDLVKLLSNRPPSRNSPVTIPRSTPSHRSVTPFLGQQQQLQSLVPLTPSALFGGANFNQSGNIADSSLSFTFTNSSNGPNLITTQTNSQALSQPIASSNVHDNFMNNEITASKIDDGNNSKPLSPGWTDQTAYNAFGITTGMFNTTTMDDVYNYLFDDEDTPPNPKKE
smiles,measurement,setting,value
COC(=O)c1ccccc1C(=O)OC,outcome,[1],inactive
same,outcome,[2],inactive
CCCC1COC(Cn2cncn2)(c2ccc(Cl)cc2Cl)O1 (stereo not given),AC50,[1],92.1 µM (active)
same,outcome,[3],inactive
same,AC50,[2],71.2 µM (active)
same,AC50,[4],76.1 µM (active)
CCOC(=O)C(Cl)Cc1cc(-n2nc(C)n(C(F)F)c2=O)c(F)cc1Cl (stereo not given),outcome,[1],inactive
CON(C)C(=O)Nc1ccc(Cl)c(Cl)c1,outcome,[1],inactive
same,outcome,[2],inactive
same,outcome,[5],inactive
same,outcome,[6],inactive
CC(C)Oc1cc(-n2nc(C(C)(C)C)oc2=O)c(Cl)cc1Cl,AC50,[1],81.9 µM (active)
same,outcome,[7],inactive
same,AC50,[8],100 µM (active)
same,outcome,[9],inactive
same,outcome,[5],inactive
same,outcome,[6],inactive
C#CCOS(=O)OC1CCCCC1Oc1ccc(C(C)(C)C)cc1 (stereo not given),AC50,[1],87.4 µM (active)
same,AC50,[2],3.86 µM (active)
same,AC50,[7],1.6 µM (active)
same,AC50,[8],24.2 µM (active)
same,outcome,[5],inactive
same,outcome,[6],inactive
C=CC1(C)OC(=O)N(c2cc(Cl)cc(Cl)c2)C1=O (stereo not given),outcome,[1],inactive
same,outcome,[2],inactive
same,outcome,[8],inactive
same,outcome,[9],inactive
same,outcome,[5],inactive
same,outcome,[6],inactive
CCNc1nc(Cl)nc(NCC)n1,outcome,[2],inactive
